This note sets out measurements from PubChem BioAssay (NCATS).

Experiment [1] deals with Lysosomal acid glucosylceramidase (Homo sapiens) (UniProt P04062). In words: Glucocerebrosidase-p2 (AID 348; in the data active means potency below about 10 µM; further: potency means the concentration at half of the fitted maximal effect). The note with it: purified GBA, blue fluorogenic substrate, 40 min. Summed up: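 Compounds titrated from 0.6 nM upwards against 0.2 nM enzyme in pH 5.9 citric acid/KH2PO4, taurocholate, tween-20; blue fluorogenic substrate 80 uM, 40 min room temperature, stopped and read Ex 365/Em 440 for AC50.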
Lysosomal acid glucosylceramidase (Homo sapiens), sequence (P04062 whole entry, looked up): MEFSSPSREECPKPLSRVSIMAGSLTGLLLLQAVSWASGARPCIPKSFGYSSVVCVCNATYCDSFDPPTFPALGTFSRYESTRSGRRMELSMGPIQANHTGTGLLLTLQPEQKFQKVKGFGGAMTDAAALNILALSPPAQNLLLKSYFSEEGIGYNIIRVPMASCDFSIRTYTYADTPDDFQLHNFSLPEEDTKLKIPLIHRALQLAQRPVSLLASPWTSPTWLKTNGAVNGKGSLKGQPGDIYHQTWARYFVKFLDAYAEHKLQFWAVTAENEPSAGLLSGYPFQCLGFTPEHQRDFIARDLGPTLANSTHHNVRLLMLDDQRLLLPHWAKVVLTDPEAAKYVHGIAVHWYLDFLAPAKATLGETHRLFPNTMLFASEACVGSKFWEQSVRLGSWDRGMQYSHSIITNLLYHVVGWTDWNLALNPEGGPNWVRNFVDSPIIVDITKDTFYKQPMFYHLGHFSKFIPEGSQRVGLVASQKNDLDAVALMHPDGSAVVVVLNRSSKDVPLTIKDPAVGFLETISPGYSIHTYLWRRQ

Experiment [2] in a line: AP1 Signaling Pathway (AID 357).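 Further: ME-180 reporter cells stimulated with EGF at its EC50 level; on the % scale 0 is the no-effect control and ±100 the full control effect.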 The conditions noted are these: ME-180 AP-1-bla reporter, EGF-induced, beta-lactamase ratio, 5 h; at 7.69 µM (top of the series) unless noted. Summed up: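 In this screen, ME-180 cells in Opti-MEM with 0.5% dialyzed FBS received EC50 EGF and compound titrations for 5 h. AP-1 reporter beta-lactamase was detected via CCF4 ratio, giving AC50 for positive and negative modulators.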

In experiment [3] the target is Cytochrome P450 1A2 (Homo sapiens) (UniProt P05177). As to the kind of experiment: p450-cyp1a2 (AID 410; calls by dose curve; further: potency means the concentration at half of the fitted maximal effect;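 on activity change, negative = inhibition: -100% = full effect of reference inhibitor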). The conditions noted are these: recombinant CYP1A2, luciferin-ME demethylation, luminescence; series mostly up to 57 µM. The procedure, abridged:
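Human CYP1A2 (20nM) demethylated Luciferin-ME at its Km (100uM) in 100mM KPO4. After 10 min compound preincubation, NADPH regeneration ran the reaction 60 min at room temperature. Luciferin was read by luminescence, normalized to 57 uM furafylline.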

A short description of experiment [4]: NFAT Signaling Pathway (AID 444).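 Further: carbachol stimulus at about its EC50 of 1 µM final; on the % scale 0 is the no-effect control and ±100 the full control effect.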 The note with it: Jurkat NFAT-bla M1, carbachol, beta-lactamase ratio, 5 h; at 7.69 µM (top of the series) unless noted. Summed up:
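Jurkat cells carrying an NFAT-driven β-lactamase reporter and co-transfected muscarinic M1 receptor were treated with compound plus carbachol (1 uM final, an EC50 level) for 5 h at 37 °C. CCF4 loading followed for 1 h at RT; 460/530 nm ratio gave %activity.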

The nature of experiment [5]: Stat Signaling Pathway (AID 446).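 Further: ME-180 cervical cancer cells given 40 pM IL-6 alongside compound; SIE-controlled beta-lactamase reporter measured as 460/530 nm FRET emission ratio; on the % scale 0 is the no-effect control and ±100 the full control effect.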 The conditions noted are these: ME-180 (cervical carcinoma) SIE beta-lactamase reporter, IL-6 stimulated, 5 h; at 7.69 µM (top of the series) unless noted. The procedure, abridged:
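IL-6/STAT signaling read in ME-180 cells via an SIE beta-lactamase reporter. Stimulus was 40 pM IL-6 (its AC50) for 5 hrs, so both activation and inhibition register.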

Experiment [6] concerns the target Glucocorticoid receptor (Homo sapiens) (UniProt P04150). As to the kind of experiment: GR-EFC Redistribution (AID 451; calls by dose curve; further: potency means the concentration at half of the fitted maximal effect). The conditions noted are these: CHO-K1 GR-EFC translocation, beta-gal luminescence, 2 h. The procedure, abridged: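 CHO-K1 cells stably expressing nuclear-localized β-gal enzyme acceptor and GR fused C-terminally to the enzyme donor fragment; ligand-driven nuclear translocation restores β-gal by complementation. Compounds titrated up to 46 uM final, 2 h at 37 °C; luminescence read.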

Experiment [7] addresses Mitogen-activated protein kinase 10 (Mus musculus) (UniProt Q61831). As to the kind of experiment: JNK3 AlphaScreen Assay (AID 530).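 Further: kinase came from lysate of stimulated human HepG2 cells; signal reports phosphorylation of biotinylated GST-cJun 1-79 at Ser73 with 10 µM ATP; on the % scale 0 is the no-effect control and ±100 the full control effect.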 The conditions noted are these: JNK3 lysate, c-Jun phosphorylation; series mostly up to 57.1 µM. The procedure, abridged:
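JNK3 came from HepG2 lysates pre-activated with IL-1beta and TNF-alpha and phosphorylated biotinylated GST-cJun (1-79) at 10 uM ATP, pH 7.6, room temperature. Compounds were titrated. AlphaScreen signal used anti-phospho-cJun (Ser73) antibody.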
A general note: Alpha assays give light when donor and acceptor beads are brought close together.

In experiment [8] the target is 3',5'-cyclic-AMP phosphodiesterase 4B (Homo sapiens) (UniProt Q07343). As to the kind of experiment: qHTS Assay for Inhibitors of PDE-IV (AID 607; active means well fitted activation curve with a large enough effect in the main read-out, with a control signal flat, not every such curve was filed as active; further: % of control where 0% means no effect). The note with it: HEK293 ACTOne CNG channel cells, membrane potential fluorescence; series mostly up to 22.9 µM. Summed up:
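Live HEK293 cells with a modified cyclic nucleotide-gated (CNG) channel report intracellular cAMP via membrane-potential dye fluorescence (ex 535/em 590 nm). Endogenous PDE-IV was targeted. Compounds were tested at up to 22.9 uM final; RO 20-1724 100 uM served as control.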
(qHTS replaces the single test concentration by a dilution series.)

Experiment [9] deals with Cytochrome P450 3A4 (Homo sapiens) (UniProt P08684). As to the kind of experiment: qHTS Assay for Activators of Cytochrome P450 3A4 (AID 885; active means well fitted curve in the direction sought with a large enough effect; an effect the other way counts as inactive or inconclusive; further: nearly all actives have a fitted effect of over 65% in size; further: potency means the concentration at half of the fitted maximal effect). The conditions noted are these: recombinant CYP3A4, Luciferin-PPXE luminescence, 60 min; series mostly up to 57.1 µM. Summed up: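 Quantitative HTS format: compounds preincubated with 20nM human CYP3A4 and Luciferin-PPXE substrate at KM, reaction started by NADPH regeneration, stopped after 60 min, luciferase luminescence read 20 min later.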
Cytochrome P450 3A4 (Homo sapiens), sequence (P08684 whole entry, looked up): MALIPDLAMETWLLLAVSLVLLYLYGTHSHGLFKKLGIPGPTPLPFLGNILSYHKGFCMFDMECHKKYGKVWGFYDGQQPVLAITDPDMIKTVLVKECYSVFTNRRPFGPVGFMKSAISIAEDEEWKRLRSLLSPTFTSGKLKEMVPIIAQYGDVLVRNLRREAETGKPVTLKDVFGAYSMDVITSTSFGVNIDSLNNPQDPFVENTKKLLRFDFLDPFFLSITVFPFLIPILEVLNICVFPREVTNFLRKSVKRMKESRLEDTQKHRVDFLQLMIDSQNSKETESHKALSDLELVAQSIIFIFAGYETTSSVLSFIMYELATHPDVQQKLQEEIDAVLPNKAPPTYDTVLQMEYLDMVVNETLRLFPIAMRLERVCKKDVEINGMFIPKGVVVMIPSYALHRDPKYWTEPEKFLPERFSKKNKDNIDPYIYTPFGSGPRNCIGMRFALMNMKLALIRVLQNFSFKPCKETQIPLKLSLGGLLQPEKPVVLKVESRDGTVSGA

Experiment [10] is described as follows: Primary qHTS for small molecule stabilizers of the endoplasmic reticulum resident proteome: Secreted ER Calcium Modulated Protein (SERCaMP) assay (AID 1508630; active means well fitted curve in the direction sought with a large enough effect; an effect the other way counts as inactive or inconclusive; further: on the % scale 0 is the no-effect control and ±100 the full control effect). The conditions noted are these: SH-SY5Y GLuc-SERCaMP (Gaussia luciferase released on ER calcium loss) secretion, thapsigargin, luminescence; series mostly up to 38.4 µM. The procedure, abridged:
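GLuc-SERCaMP-expressing SH-SY5Y cells, pretreated 16 h with compound, are challenged with thapsigargin to empty ER calcium stores; after 4 h, coelenterazine is added directly to the medium and luminescence is imaged.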

The target of experiment [11] is Cytochrome P450 3A4 (Homo sapiens) (UniProt P08684). As to the kind of experiment: qHTS Assay for Inhibitors and Substrates of Cytochrome P450 3A4 (AID 884; active means well fitted curve in the direction sought with a large enough effect; an effect the other way counts as inactive or inconclusive; further: nearly all actives have a fitted effect of over 50% in size; further: potency means the concentration at half of the fitted maximal effect). The note with it: recombinant CYP3A4, Luciferin-PPXE luminescence; series mostly up to 57.1 µM. Summed up:
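20 nM human CYP3A4 with 25 uM Luciferin-PPXE (at KM) in 200 mM KPO4, preincubated 10 min with compound; NADPH regeneration started a 60 min RT reaction. Luciferin detected by luminescence, normalized to 57 uM ketoconazole as full inhibition.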

Values without a mark were called inactive. Results filed as inconclusive are left out. Calls of active or inactive are those of the source. Unless noted, the call rests on the fitted dose curve; in most records, active means well fitted curve in either direction with a large enough effect (not every such curve was filed as active); inconclusive means small, poorly fitted or top-dose-only effect, or another doubt; inactive means flat fitted curve, though single readings scatter. Where only a bound is given, the exact number is not on record here.

Glucocorticoid receptor (Homo sapiens), sequence (P04150 whole entry, looked up, the tested form may be a part): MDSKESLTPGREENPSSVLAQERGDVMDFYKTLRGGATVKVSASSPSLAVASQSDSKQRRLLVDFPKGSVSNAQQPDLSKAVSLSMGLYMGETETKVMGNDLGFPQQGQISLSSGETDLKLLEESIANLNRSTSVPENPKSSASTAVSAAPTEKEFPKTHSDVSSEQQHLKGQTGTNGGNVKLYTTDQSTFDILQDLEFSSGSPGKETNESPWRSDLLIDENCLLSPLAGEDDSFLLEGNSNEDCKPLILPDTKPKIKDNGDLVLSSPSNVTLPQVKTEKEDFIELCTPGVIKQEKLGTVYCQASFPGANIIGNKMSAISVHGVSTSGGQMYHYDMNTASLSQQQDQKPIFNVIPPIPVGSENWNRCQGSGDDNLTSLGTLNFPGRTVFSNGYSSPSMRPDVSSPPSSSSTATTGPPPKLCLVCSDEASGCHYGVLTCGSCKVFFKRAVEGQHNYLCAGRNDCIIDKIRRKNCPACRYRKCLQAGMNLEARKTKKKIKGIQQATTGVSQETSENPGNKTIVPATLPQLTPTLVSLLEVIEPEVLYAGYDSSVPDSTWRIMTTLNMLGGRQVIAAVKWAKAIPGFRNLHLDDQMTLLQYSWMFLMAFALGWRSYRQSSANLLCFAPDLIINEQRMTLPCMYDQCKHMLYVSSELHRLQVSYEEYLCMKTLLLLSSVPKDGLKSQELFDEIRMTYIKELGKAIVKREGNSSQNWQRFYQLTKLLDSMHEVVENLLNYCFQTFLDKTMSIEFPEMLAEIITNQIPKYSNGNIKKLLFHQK
Cytochrome P450 1A2 (Homo sapiens), sequence (P05177 whole entry, looked up): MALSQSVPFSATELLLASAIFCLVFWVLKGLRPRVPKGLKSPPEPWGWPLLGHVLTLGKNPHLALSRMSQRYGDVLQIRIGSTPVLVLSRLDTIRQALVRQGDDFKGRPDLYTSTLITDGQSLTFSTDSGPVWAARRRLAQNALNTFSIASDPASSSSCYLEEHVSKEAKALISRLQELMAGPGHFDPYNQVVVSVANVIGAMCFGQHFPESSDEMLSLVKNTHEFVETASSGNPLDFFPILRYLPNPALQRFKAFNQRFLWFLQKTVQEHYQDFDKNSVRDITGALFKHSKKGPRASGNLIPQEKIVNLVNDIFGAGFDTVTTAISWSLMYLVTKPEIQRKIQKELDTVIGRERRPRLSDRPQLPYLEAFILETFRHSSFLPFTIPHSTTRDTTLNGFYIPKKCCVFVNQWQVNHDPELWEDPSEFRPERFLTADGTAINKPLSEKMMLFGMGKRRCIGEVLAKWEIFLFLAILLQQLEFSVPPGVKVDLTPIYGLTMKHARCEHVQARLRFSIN
3',5'-cyclic-AMP phosphodiesterase 4B (Homo sapiens), sequence (Q07343 whole entry, looked up): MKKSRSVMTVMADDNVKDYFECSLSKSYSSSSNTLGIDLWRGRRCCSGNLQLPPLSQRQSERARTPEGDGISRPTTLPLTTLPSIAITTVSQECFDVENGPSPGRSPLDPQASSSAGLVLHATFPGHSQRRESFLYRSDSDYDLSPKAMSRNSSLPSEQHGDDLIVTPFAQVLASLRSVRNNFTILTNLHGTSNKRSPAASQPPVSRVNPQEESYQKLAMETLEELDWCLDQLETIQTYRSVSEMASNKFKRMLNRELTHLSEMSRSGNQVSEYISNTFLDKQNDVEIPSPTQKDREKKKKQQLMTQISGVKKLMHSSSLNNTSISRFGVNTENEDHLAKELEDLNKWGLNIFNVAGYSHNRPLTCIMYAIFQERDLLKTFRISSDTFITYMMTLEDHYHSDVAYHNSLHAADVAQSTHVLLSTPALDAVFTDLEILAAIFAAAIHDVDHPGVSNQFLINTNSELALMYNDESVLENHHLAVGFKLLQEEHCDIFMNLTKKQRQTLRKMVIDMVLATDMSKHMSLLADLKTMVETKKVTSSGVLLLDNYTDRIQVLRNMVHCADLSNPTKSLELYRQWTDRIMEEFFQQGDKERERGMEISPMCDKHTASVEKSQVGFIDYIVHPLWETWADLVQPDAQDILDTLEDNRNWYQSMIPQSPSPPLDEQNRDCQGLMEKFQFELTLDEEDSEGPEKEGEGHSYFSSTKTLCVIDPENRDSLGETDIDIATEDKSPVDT

In the case of `Cn1cccc1C(=O)N1CCC[C@@]2(CCN(Cc3nccs3)C2)C1`, the Potency is > 11.4 µM in experiment [1] and > 46 µM in experiment [6]. The activity change, negative = inhibition in [2] is -4.63%; in experiment [4], 12.5%. For the same compound, the Potency entry in experiment [3], in experiment [7], in experiment [8] and in experiment [9] was “inactive” in each case. Further, the activity, negative = inhibition in experiment [5] was 9.2%. Also, the result in [10] was inactive.

`COc1ccc(-n2c(=O)cnc3cnc(Oc4cccc(Cl)c4)nc32)cc1`: the results for the Potency in experiment [1], in [3] and in [6] were > 11.4 µM, 7.94 µM (active) and > 46 µM, respectively. Besides, the activity change, negative = inhibition in experiment [2] was -9.58%; in experiment [4] it was 4.93%. For the same compound, in [5], the activity, negative = inhibition was -9.34%. Besides, the Potency entry in experiment [7], in [8] and in experiment [9] was “inactive” throughout. Also, in experiment [10], the result was inactive.

As to `COc1cccc(Cn2c(=O)c(-c3cccc(C#N)c3)nc3cnc(Nc4ccccc4)nc32)c1`, the Potency in experiment [1] is > 11.4 µM; in experiment [6], > 46 µM. The values for the activity change, negative = inhibition in experiment [2] and in [4] were -3.95% and -12.1%, respectively. The Potency result in [3], in experiment [7], in experiment [8] and in experiment [9] was “inactive” throughout. Further, in [5], the activity, negative = inhibition is -14.2%. Moreover, the outcome in experiment [10] was inactive.

`O=C(c1ccncc1)N1CCC[C@@]2(CCN(c3ccccc3)C2)C1`: the Potency in [1] is > 11.4 µM; in experiment [6], > 46 µM; in [11], 3.16 µM (active). Further, the activity change, negative = inhibition in [2] is -9.5%; in experiment [4], -16.6%. Moreover, the Potency entry in experiment [3], in [7], in [8] and in experiment [9] was “inactive” each time. Besides, in [5], the activity, negative = inhibition is 3.29%. The result in [10] was inactive.

For the compound `COc1ccc(NC(=O)N2CC3(CCN(S(=O)(=O)c4ccccc4)CC3)C2)cc1`, the figures for the Potency in experiment [1] and in experiment [6] were > 11.4 µM and > 46 µM, respectively. In addition, the values for the activity change, negative = inhibition in experiment [2] and in experiment [4] were -1.69% and 10.6%, respectively. Moreover, the Potency result in [3], in experiment [7], in [8] and in [9] was “inactive” each time. Moreover, the activity, negative = inhibition in experiment [5] was -2.28%. For the same compound, the outcome in [10] was inactive.

Regarding `O=C(c1cccc(F)c1)N1CCC2(CC1)CCN(c1ccc(-c3ccccc3)cc1)CC2`, the values for the Potency in [1], in [6] and in experiment [9] were > 11.4 µM, > 46 µM and 12.6 µM (active), respectively. In addition, the activity change, negative = inhibition is 4.61% in experiment [2] and 0.978% in experiment [4]. Besides, the Potency result in experiment [3], in experiment [7], in [8] and in [11] was “inactive” each time. Moreover, the activity, negative = inhibition in experiment [5] is -7.26%. Moreover, the outcome in experiment [10] was inactive.

Take `O=C(Nc1cccc(F)c1)N1CCC2(CC1)CCN(C(=O)c1ccco1)CC2`: the Potency in [1] was > 11.4 µM; in experiment [6] it was > 46 µM. Further, the figures for the activity change, negative = inhibition in experiment [2] and in [4] were -3.88% and 4.6%, respectively. The Potency result in experiment [3], in experiment [7], in [8] and in experiment [11] was “inactive” throughout. Also, the activity, negative = inhibition in [5] was 4.97%. Further, the outcome in [10] was inactive.

For the compound `COC(=O)N1CCC2(CCCN(C(=O)Nc3ccc(OC)cc3)C2)CC1`, the Potency in [1] is > 11.4 µM; in experiment [3], 20 µM (active); in experiment [6], > 46 µM. The activity change, negative = inhibition in experiment [2] was -3.8%; in experiment [4] it was -6.91%. Also, in experiment [5], the activity, negative = inhibition is -13.9%. For the same compound, the Potency result in experiment [7], in experiment [8] and in [9] was “inactive” throughout. Moreover, in experiment [10], the result was inactive.

As for `O=C(c1cccc(F)c1)N1CCC[C@@]2(CCN(c3cccc(-c4ccccc4)c3)C2)C1`, the Potency in experiment [1] is > 11.4 µM; in experiment [3], 15.8 µM (active); in [6], > 46 µM; in [11] it was 7.94 µM (active). Further, the figures for the activity change, negative = inhibition in [2] and in experiment [4] were 4.68% and -14.4%, respectively. Further, in [5], the activity, negative = inhibition is -5.9%. Besides, the Potency entry in [7], in [8] and in experiment [9] was “inactive” each time. Further, the outcome in experiment [10] was inactive.

With `O=C(c1cnccn1)N1CCC2(CC1)CCN(c1ccccc1)CC2`, the Potency in [1] is > 11.4 µM; in experiment [6], > 46 µM. Further, the results for the activity change, negative = inhibition in [2] and in [4] were -3.01% and 9.49%, respectively. The Potency entry in experiment [3], in [7], in experiment [8] and in experiment [11] was “inactive” each time. The activity, negative = inhibition in [5] is -24.3%. Besides, the outcome in experiment [10] was inactive.
